Rango-impB inh: prevents formation of the Rango-importin beta complex | Potency, µM (top dose mostly 92.2 µM), for the others: top-dose inhibition of complex formation | AID 540263 | Rango CFP/YFP FRET sensor + importin beta, 45 min | 340,000 tested, 0.031% active; calls by dose curve;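 further: 0% = DMSO wells and 100% = buffer wells lacking importin beta; nearly all actives have a fitted effect of over 15% in size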
Target sequence (Q14974 whole entry, looked up): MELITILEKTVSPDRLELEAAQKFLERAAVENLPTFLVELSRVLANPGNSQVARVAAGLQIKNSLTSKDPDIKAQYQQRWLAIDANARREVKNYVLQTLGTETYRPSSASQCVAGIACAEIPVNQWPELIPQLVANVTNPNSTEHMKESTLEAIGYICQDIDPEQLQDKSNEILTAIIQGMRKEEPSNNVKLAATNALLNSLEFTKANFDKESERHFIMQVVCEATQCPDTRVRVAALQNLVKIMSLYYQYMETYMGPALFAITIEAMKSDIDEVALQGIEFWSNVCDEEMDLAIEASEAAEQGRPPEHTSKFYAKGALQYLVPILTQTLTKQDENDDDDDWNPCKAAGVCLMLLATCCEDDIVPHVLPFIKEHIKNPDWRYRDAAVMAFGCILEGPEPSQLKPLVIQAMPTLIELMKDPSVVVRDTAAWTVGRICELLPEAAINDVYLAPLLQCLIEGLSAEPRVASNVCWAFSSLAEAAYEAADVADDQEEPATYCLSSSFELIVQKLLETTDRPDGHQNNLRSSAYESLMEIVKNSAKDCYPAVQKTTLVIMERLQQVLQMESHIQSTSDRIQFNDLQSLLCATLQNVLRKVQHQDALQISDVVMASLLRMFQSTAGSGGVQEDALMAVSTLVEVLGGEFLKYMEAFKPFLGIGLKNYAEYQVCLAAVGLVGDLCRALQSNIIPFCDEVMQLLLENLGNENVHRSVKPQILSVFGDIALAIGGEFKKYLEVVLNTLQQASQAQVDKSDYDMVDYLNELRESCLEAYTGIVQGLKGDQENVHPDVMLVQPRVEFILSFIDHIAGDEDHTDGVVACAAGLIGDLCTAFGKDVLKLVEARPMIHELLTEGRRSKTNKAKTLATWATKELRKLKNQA
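FRET biosensor Rango (snurportin 1 IBB between N-terminal EYFP and C-terminal Cerulean), 50 nM in PBS/1 mM DTT/0.02% Tween-20/0.1% BSA, preincubated 5 min RT with compound; 0.125 microM importin beta added, 45 min RT, CFP/YFP FRET ratio read.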
EPAC2 antag: antagonists of human EPAC2; Q8WZA2; EPAC2 GEF exchange of Rap1B-BODIPY-GDP, fluorescence; Potency, µM (highest dose often 114 µM), for the others: at the highest dose activity, negative = inhibition, most hits filed as inhibitors; 360,000 tested, 0.18% active; AID 720708; further: on the % scale 0 is the no-effect control and ±100 the full control effect; nearly all actives have a fitted effect of over 45% in size
EPAC1 antagonist: antagonists of human EPAC1 | O95398 | EPAC1 GEF assay, Rap1b-BODIPY-GDP exchange fluorescence | Potency, µM (series often up to 115 µM), for inactives: at the top dose activity change, negative = inhibition, usual class: inhibitors | 360,000 tested, 0.14% active | AID 720709;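 further: plate controls were vehicle for no effect and positive control for full effect; nearly all actives have a fitted effect of over 50% in size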
EPAC1 ag: activates human EPAC1 exchange factor; 360,000 tested, 0.073% active; EPAC1 agonist qHTS, biochemical assay; response scale: 100% = response to 6.5 mM cAMP; AID 720707; Potency, µM (top dose mostly 154 µM), without a hit: at the top dose activation, most hits filed as activators; O95398; further: nearly all actives have a fitted effect of over 60% in size
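Nucleotide exchange by EPAC1 (100 nM) on Rap1B–BODIPY-GDP (250 nM) in the presence of 50 uM GDP is tracked fluorescently at 480/540 nm over 30 min. Signals are normalized to a 6.5 mM cAMP control.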
EPAC2 ag: agonists of human EPAC2 (RAPGEF4); Q8WZA2; Potency, µM (titrated, usually from 154 µM), for the others: at the top dose activation, most hits filed as activators; EPAC2 activation, biochemical qHTS; response scale: 100% = 6.5 mM cAMP response; 360,000 tested, 0.079% active; further: nearly all actives have a fitted effect of over 50% in size
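Nucleotide exchange monitored as fluorescence drop when BODIPY-GDP leaves Rap1B. Reaction: 100 nM EPAC2, 250 nM RAP1B-BODIPY-GDP, 50 uM GDP, room temperature, kinetic read over 30 min. Activity expressed relative to 6.5 mM cAMP.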
Rango release inh: inhibition of RanGTP-driven Rango-importin beta dissociation; Biochemical FRET Rango-importin beta, RanGTP-induced dissociation; Potency, µM (series often up to 46.1 µM), without a hit: at the top dose activity change, negative = inhibition; 340,000 tested, 0.071% active; AID 540253; calls by dose curve; further: % of control where 0% means no effect; nearly all actives have a fitted effect of over 45% in size
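Rango FRET biosensor (snurportin-1 IBB flanked by N-terminal EYFP and C-terminal CFP10) at 0.1 uM, with 0.25 uM importin beta in PBS, 1mM DTT, 0.02% Tween-20, 0.1% BSA. 0.6 uM Ran, 2mM GTP and 0.2 uM RCC1 were then added for 45 min at room temperature. Inhibition read as loss of FRET rise.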
* hit, by the source's call; ? = inconclusive; . = no result shown. Shown are actives, neighbours in structure and some others; about 0.48% of the full set was active somewhere. Unless noted, the call rests on the fitted dose curve; in most records, active means well fitted curve in the direction sought with a large enough effect; inconclusive means small, poorly fitted or top-dose-only effect, or another doubt; inactive means no such curve, though single readings can be large; an effect the other way counts as inactive or inconclusive. Potency means the concentration at half of the fitted maximal effect.

SMILES | Rango-impB inh | EPAC2 antag | EPAC1 antagonist | EPAC1 ag | EPAC2 ag | Rango release inh
Cc1ccc(S(=O)(=O)/N=C2/NC(=O)/C(=C\c3cc(Br)cc(Br)c3O)S2)cc1 | ? | 79µM* | ? | -2% | 0% | ?
O=C1C(=Cc2ccccc2Cl)CCc2ccccc21 | . | 35µM* | ? | -4% | 3% | .
Cc1ccccc1C(=O)N1CCC1(C)C(=O)NC(C)C (stereo unspecified) | . | 20% | -14% | -4% | 6% | .
COC(=O)c1cc(C)nc2c1C(=O)C(=O)C=C2N1CCOCC1 | 1% | ? | 3.5µM* | -9% | ? | 2%
Cc1cccc(C)c1NC(=O)CN1C(=O)S/C(=C\c2cccn2-c2cccc(C(=O)O)c2)C1=O | ? | ? | ? | ? | 19% | ?
CC1=CC(C)(C)N(C(=O)CCl)c2cc(C)ccc21 | 0% | 50µM* | -9% | -5% | 6% | -2%
COC(=O)CSc1nc(C)cc(Oc2ccccc2)n1 | 0% | -12% | 50µM* | -25% | 10% | -6%
CCOC(=O)Nc1cc2c(c(N)n1)N=C(c1ccccc1)CN2 | ? | 12% | 89µM* | 10% | 2% | ?
CC[C@H]1C(c2ccc(F)cc2)=NN(c2ccccc2)[C@@H]1CO | ? | 50µM* | -14% | -14% | 3% | ?
CC(=O)N(/N=C1\Sc2ccccc2C1=O)c1ccccc1C | ? | 2% | -15% | -4% | -3% | 8.2µM*
COc1ccc(/C=C/C(=O)N(CCC(N)=O)c2ccccc2)cc1S(=O)(=O)N1CCOCC1 | -2% | 12% | -2% | 3% | -1% | -13%
Cc1cc2ccccn2c1C(=O)c1ccccc1F | -3% | 45µM* | -10% | 5% | 12% | 8%
Cc1cc(O)c(C(=O)/C=C/c2ccccc2O)c(=O)o1 | 5% | -18% | 8% | 7% | 1% | -10%
Cc1ccc(-c2nn(-c3ccccc3)cc2C=C2SC(=S)N(CCS(=O)(=O)O)C2=O)cc1 | . | 45µM* | 7.9µM* | -12% | 1% | .
O=C(O)COc1ccc2nsnc2c1Cl | ? | -7% | 3% | 3% | 7% | ?
O=C(O)C(c1ccccc1)N1C(=O)/C(=C/c2cccs2)SC1=S (stereo unspecified) | 0% | 56µM* | -18% | -2% | -11% | -3%
CCOC(=O)c1c(C)nc2sc(C(N)=O)c(N)c2c1-c1ccccc1 | ? | -3% | -3% | -7% | 7.9µM* | -28%
O=C(O)COc1c(Cl)cc(/C=C2\NC(=O)NC2=O)cc1Br | -3% | 2% | -5% | 5% | -1% | -13%
Cc1ccc(Nc2c(-c3ccccn3)nc3cccc(C)n23)cc1 | -1% | 32µM* | -1% | -9% | -1% | -4%
COc1ccc(S(=O)(=O)N2CCCCC2)cc1NC(=O)c1ccccc1 | -4% | 7% | -5% | 10% | 5% | 8%
O=C(CSc1nc(-c2ccccc2)nc2ccccc12)Nc1cccc(C(=O)O)c1 | -5% | -2% | -23% | -6% | 0% | 11%
Cc1cccc2nc(-c3ccco3)c(Nc3ccccc3)n12 | ? | ? | 4% | 9% | 2% | 0%
O=C(CSc1nc(-c2ccc(F)cc2)nc2ccc(F)cc12)Nc1cccc(C(=O)O)c1 | 0% | 5% | 71µM* | 19% | 2% | -6%
Nc1ccc2c(c1)[nH]c(=O)c1cc(N)ccc12 | . | -2% | -2% | 5% | 0% | .
N#C/C(=C\c1ccccc1)C(=O)Nc1ccccn1 | ? | 3% | 2% | 18% | 3% | ?
SMILES | Rango-impB inh | EPAC2 antag | EPAC1 antagonist | EPAC1 ag | EPAC2 ag | Rango release inh
O=C1NC(=S)S/C1=C\c1cc(Cl)cc(Cl)c1O | ? | 56µM* | 40µM* | -10% | -11% | ?
CCN(CC)S(=O)(=O)c1ccc(O)c(C(=O)OCC(=O)N2c3ccccc3CC2C)c1 (stereo unspecified) | -4% | 1% | -3% | -3% | -4% | 0%
Cc1cc(C)n(-c2ccc(C(=O)Nc3cccnc3)cc2)n1 | 5% | 8% | -17% | -5% | -1% | 10%
NS(=O)(=O)c1cc(C(=O)NC2CCSc3ccccc32)ccc1Cl (stereo unspecified) | -3% | 35µM* | 28µM* | -11% | -5% | 0%
O=[N+]([O-])c1cc([N+](=O)[O-])c2oc(-c3ccccc3)c(Br)c2c1O | 0% | 20µM* | 25µM* | 6% | -7% | 3%
Cc1ccc(S(=O)(=O)N2[C@H](CC(=O)c3cccs3)OC[C@@H]2C(C)C)cc1 | . | -4% | -1% | 11% | 19% | .
CCOC(=O)/C(=C/c1ccc(N2CCC(c3ccccc3)=N2)cc1)C(C)=O | ? | 202% | -7% | ? | 100µM* | ?
Cc1cnc(CNC(=O)c2csc([C@H]3C[C@H](O)[C@@H](CO)O3)n2)cn1 | . | 9% | 1% | 6% | 1% | .
C/C(=N\NS(=O)(=O)c1ccccc1)c1cc(Cl)cc(Cl)c1O | 0% | ? | 18µM* | -11% | 4% | 3%
Fc1ccc(C2=CC(c3ccco3)n3ncnc3N2)cc1 (stereo unspecified) | ? | 11% | 7% | 0% | -3% | ?
COCCCNC(=O)/C(C#N)=C/c1c(N2CCN(c3ccc(OC)cc3)CC2)nc2c(C)cccn2c1=O | ? | 4% | -3% | -2% | 14% | 4.6µM*
O=C1NC(=S)SC1=Cc1ccccc1Cl | 1% | 35µM* | ? | -1% | 12% | -5%
COc1ccccc1N1CCN(C(=O)c2ccc(S(=O)(=O)N3CCCC3)cc2)CC1 | ? | 7% | 1% | -5% | 7.9µM* | -8%
O=c1oc(-c2ccccc2)c(-c2ccccc2)c2ccccc12 | 2% | 45µM* | -19% | 4% | 4% | 4%
O=C1Nc2ccccc2/C1=N\N=C\c1ccc(O)c(O)c1 | -1% | -16% | 40µM* | 2% | -9% | ?
COc1ccccc1C=C1SC(=S)NC1=O | 3% | -23% | ? | -7% | 6% | 9%
O/C=c1\ccc2cccc3nc(C(F)(F)F)nc1c23 | ? | 82% | 18% | 89µM* | ? | ?
COCC(=O)N[C@H]1CC[C@@H](CC(=O)NCc2ccccc2OC)O[C@@H]1CO | . | 5% | 0% | 2% | -1% | .
